# PubChem BioAssay (NCI)
# Several values for one entry are separate records, joined by “and”; a condition that tells them apart may be missing. Equal entries are not always repeated. The panel holds about 83,000 compounds, 20% with a hit somewhere; the sample as a whole holds those more often.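 Note: values are percent growth. 100 is the growth of untreated cells, values between 100 and 0 indicate rising inhibition; between -100 and 0 indicates cell death.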 Activity calls are given as the source filed them. How the source made its calls: active means growth percent below 10; inactive means the rest.
# Assays:
# Assay in all cases: NCI-60 one-dose screen, 48 h (100 = growth as untreated, 0 = no growth, -100 = all killed)
# Details in all cases: 10 µM unless noted
# NCI-H23 lung = test system: NCI-H23 lung
# NCI-H226 lung = test system: NCI-H226 lung
# NCI-H322M lung = test system: NCI-H322M lung
# HOP-62 NSCLC = test system: HOP-62 NSCLC
# NCI-H460 lung = test system: NCI-H460 lung
# HOP-92 NSCLC = test system: HOP-92 NSCLC
# NCI-H522 lung = test system: NCI-H522 lung
# A549/ATCC NSCLC = test system: A549/ATCC NSCLC
# 786-0 renal = test system: 786-0 renal
# COLO 205 colon = test system: COLO 205 colon
SMILES,growth (NCI-H23 lung),growth (NCI-H226 lung),growth (NCI-H322M lung),growth (HOP-62 NSCLC),growth (NCI-H460 lung),growth (HOP-92 NSCLC),growth (NCI-H522 lung),growth (A549/ATCC NSCLC),growth (786-0 renal),growth (COLO 205 colon)
O=C(Cc1ccc(F)cc1)c1ccccc1,103% (inactive),110% (inactive),99% (inactive),109% (inactive),108% (inactive),89.7% (inactive),101% (inactive),102% (inactive),97.6% (inactive),134% (inactive)
C=C1CC[C@@H]2[C@](C)(COC(C)=O)[C@H](OC(C)=O)CC[C@@]2(C)[C@@H]1CC(Nc1ccc(S(=O)(=O)Nc2nccs2)cc1)C1=CCOC1=O (stereo not given in full),38.1% (inactive),-14% (active),59.9% (inactive),120% (inactive),29.5% (inactive),54% (inactive),-61.9% (active),43.7% (inactive),6.27% (active),-24.6% (active)
COc1nc(=O)n(C2C=CC(=O)O2)cc1F (stereo not given),102% (inactive),106% (inactive),102% (inactive),110% (inactive),110% (inactive),87.8% (inactive),39.1% (inactive),123% (inactive),92.5% (inactive),46.5% (inactive)
Cn1cc(-c2csc(-c3cn(CCOC(N)=O)c4ccccc34)n2)c2cccnc21,81.2% (inactive),86.4% (inactive),90.8% (inactive),74.5% (inactive),82.4% (inactive),83.1% (inactive),24.2% (inactive),67.4% (inactive),87.4% (inactive),77.6% (inactive)
COc1ccc(C2Nc3nc(SC)nc(N)c3N=C3c4ccccc4CCC32)cc1 (stereo not given),72.4% (inactive),107% (inactive),109% (inactive),102% (inactive),86.7% (inactive),50.7% (inactive),90.9% (inactive),102% (inactive),93.6% (inactive),112% (inactive)
COc1ccc(-c2nc(Cl)c3c(C)nn(-c4ccc(F)cc4)c3n2)cc1,97.1% (inactive),103% (inactive),105% (inactive),104% (inactive),108% (inactive),101% (inactive),97.3% (inactive),90.4% (inactive),105% (inactive),110% (inactive)
O=[N+]([O-])c1ccc2[nH]c3nccc(NCc4cccc(Cl)c4)c3c2c1,82.3% (inactive),83.9% (inactive),77.8% (inactive),10.8% (inactive),26.8% (inactive),92.5% (inactive),50.3% (inactive),58.8% (inactive),76.4% (inactive),68.1% (inactive)
COc1ccc(CCNC(=O)COc2cc3c(Nc4ccc(F)c(Cl)c4)ncnc3cc2OC)cc1OC,92.5% (inactive),98.5% (inactive),27.3% (inactive),95.7% (inactive),95.7% (inactive),87.9% (inactive),70.2% (inactive),84.8% (inactive),89.4% (inactive),102% (inactive)
COc1ccc2c(c1)CC[C@@H]1[C@@H]2CC[C@]2(C)C3C(=CCC4C(=O)N(c5ccccc5)C(=O)C43)C[C@@H]12 (stereo not given in full),84.4% (inactive),90.8% (inactive),103% (inactive),90.3% (inactive),93.7% (inactive),99.3% (inactive),80.1% (inactive),92.3% (inactive),87.7% (inactive),94.4% (inactive)
CCN(CC)CC(=O)Nc1ccc2ncnc(Nc3ccc(Oc4cccc(F)c4)c(Cl)c3)c2c1,74.9% (inactive),87.6% (inactive),65.6% (inactive),80.4% (inactive),36.9% (inactive),39.5% (inactive),64.6% (inactive),55.7% (inactive),59.7% (inactive),68.8% (inactive)
O=C(Nc1ccc2ncsc2c1)c1csc(Nc2ccc3[nH]ncc3c2)n1,62% (inactive),59% (inactive),51.5% (inactive),61.7% (inactive),19.5% (inactive),67.5% (inactive),24.7% (inactive),44.3% (inactive),42.8% (inactive),31.2% (inactive)
C=C(C)[C@@H]1CC[C@]2(C)[C@H](CC(=O)N[C@H]3[C@@H]4C[C@](C)(C(=O)OC)CC[C@]4(C)CC[C@]32C)[C@@]1(C)CCC#N,92.7% (inactive),78.1% (inactive),103% (inactive),110% (inactive),96.8% (inactive),69.3% (inactive),71.3% (inactive),94.2% (inactive),107% (inactive),86.9% (inactive)
CC12OC(CC(O)C1O)n1c3ccccc3c3c4c(c5c6ccccc6n2c5c31)C(=O)N(CCN1CCOCC1)C4=O (stereo not given),-6.63% (active),-35.6% (active),14.5% (inactive),-11.7% (active),-12.5% (active),19.6% (inactive),-16.3% (active),-31.8% (active),1.94% (active),-2.3% (active)
COc1ccc(-c2nnc3n(C)c(=O)c4ccccc4n23)cc1O,41.4% (inactive),76.8% (inactive),44.6% (inactive),20.3% (inactive),12% (inactive),67.3% (inactive),15.6% (inactive),16.5% (inactive),30.8% (inactive),16.6% (inactive)
O=C1C=C(Nc2ccccc2)c2ncccc2C1=O,-43.1% (active),-46.6% (active),-97.5% (active),-90.4% (active),-69.4% (active),-79.9% (active),-75.3% (active),-49% (active),-91.9% (active),-76.6% (active)
COC(=O)/C=C1/SC(=Nc2ccc([N+](=O)[O-])cc2)N(CCc2c[nH]c3ccccc23)C1=O,72.7% (inactive),98.7% (inactive),98.4% (inactive),96.7% (inactive),92.2% (inactive),73.2% (inactive),53.6% (inactive),90.8% (inactive),68% (inactive),84.6% (inactive)
CCCCC1COc2cccc3c2N1C=C/C3=C\C(=O)N(C)c1cccc(Cl)c1 (stereo not given),97.5% (inactive),100% (inactive),110% (inactive),109% (inactive),105% (inactive),92% (inactive),90.1% (inactive),99.5% (inactive),99.8% (inactive),100% (inactive)
COc1ccc(C(=O)c2ccc(OC)c(OC)c2OC)cc1,41.1% (inactive) and 40.7% (inactive),62.8% (inactive) and 53.2% (inactive),59% (inactive),41.7% (inactive) and 25.5% (inactive),20.1% (inactive) and 5.6% (active),59.6% (inactive) and 41.5% (inactive),11.2% (inactive) and 12.1% (inactive),47% (inactive) and 41.3% (inactive),74% (inactive) and 46.1% (inactive),3.87% (active) and -14.7% (active)
Nc1nc(N)c2c(n1)NC(c1cccc(Nc3ccnc4cc(C(F)(F)F)ccc34)c1)CC(c1ccc(F)cc1)=N2 (stereo not given),70.4% (inactive),80% (inactive),86.4% (inactive),48.7% (inactive),18% (inactive),31.6% (inactive),48.2% (inactive),40.1% (inactive),60.4% (inactive),29.1% (inactive)
CCN1CCN(C(=O)[C@]23CC[C@@H](C)[C@H](C)[C@@H]2C2=CC[C@@H]4[C@@]5(C)CCC(=O)C(C)(C)[C@@H]5CC[C@@]4(C)[C@]2(C)CC3)CC1,21.4% (inactive),35.7% (inactive),10.2% (inactive),9.82% (active),-55.1% (active),-5.58% (active),-53.4% (active),19.9% (inactive),-40.1% (active),-50.9% (active)
COc1c(F)cc(-n2c(C(=O)N3CC(F)C3)cc3cccnc32)cc1F,94.1% (inactive),96.2% (inactive),95.1% (inactive),97.8% (inactive),106% (inactive),82.7% (inactive),91.2% (inactive),113% (inactive),103% (inactive),118% (inactive)
Cn1cc(C2=C(c3cccc4ccccc34)C(=O)NC2=O)c2cc(Br)ccc21,93.5% (inactive),103% (inactive),100% (inactive),111% (inactive),104% (inactive),171% (inactive),99.8% (inactive),91.3% (inactive),84.7% (inactive),92% (inactive)
COc1ccc(-c2cc(-c3cccc(Cl)c3)c(C#N)c(=O)[nH]2)c(OC)c1,92.2% (inactive),101% (inactive),96% (inactive),99.2% (inactive),98.7% (inactive),68% (inactive),90.6% (inactive),96.4% (inactive),89.7% (inactive),121% (inactive)
O=C(/C=C\c1ccc(Cl)c(Cl)c1)c1ccccc1,89.1% (inactive),88.2% (inactive) and 92.3% (inactive),107% (inactive),100% (inactive) and 91.4% (inactive),101% (inactive) and 100% (inactive),70.7% (inactive),81% (inactive) and 87.1% (inactive),86.7% (inactive) and 93.1% (inactive),84.9% (inactive) and 104% (inactive),99.9% (inactive) and 121% (inactive)
